BAZ2B block: qHTS Assay for Inhibitors of BAZ2B. AlphaScreen BAZ2B-H3K14Ac peptide displacement. Potency, µM (titrated, usually from 114 µM), for inactives: at the top dose activity change, negative = inhibition, most hits filed as inhibitors. 4.4% of 360,000 active; further: on the % scale 0 is the no-effect control and ±100 the full control effect; nearly all actives have a fitted effect of over 60% in size
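Multi-concentration screen (max 110 uM) measuring displacement of acetylated histone H3 peptide from BAZ2B by AlphaScreen, using 50 nM protein, 50 nM peptide and 10 ug/mL streptavidin donor plus Ni-chelate acceptor beads.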
G9a block: qHTS Assay for Inhibitors of Histone Lysine Methyltransferase G9a | G9a H3K9 monomethylation, AlphaScreen, 2 h | Potency, µM (highest dose often 102 µM), inactives show top-dose activity, negative = inhibition, usual class: inhibitors | 8.8% of 350,000 active | AID 504332, 2011; further: on the % scale 0 is the no-effect control and ±100 the full control effect; nearly all actives have a fitted effect of over 75% in size
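Step 1: enzyme (final 20 nM) with compound, 15 min RT. Step 2: substrate peptide 500 nM and SAM 20 uM, 2 h RT. Step 3: anti-H3K9me1 antibody and AlphaScreen beads, 10 min, then plate read.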
JMJD2A Tudor: qHTS Assay for Inhibitors of JMJD2A-Tudor Domain; AlphaScreen JMJD2A-Tudor / H3K4me3 peptide binding; 4.4% of 390,000 active; Potency, µM (top dose mostly 114 µM), for inactives: at the top dose activity change, negative = inhibition, usual class: inhibitors; AID 504339, 2011; further: on the % scale 0 is the no-effect control and ±100 the full control effect; nearly all actives have a fitted effect of over 50% in size
HP1b chromo inh: HTS for Inhibitors of HP1-beta Chromodomain Interactions with Methylated Histone Tails. Chromobox protein homolog 1 (Homo sapiens), P83916. AlphaScreen HP1-beta / biotin-H3K9me3 peptide binding. Potency, µM (top dose mostly 114 µM), without a hit: top-dose activity change, negative = inhibition, actives largely listed as inhibitors. 0.56% of 390,000 active; further: nearly all actives have a fitted effect of over 70% in size
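HP1-beta protein (50 nM final) preincubated 30 min at room temperature with biotinylated H3(1-18)K9me3 peptide (50 nM) in PBS pH 7.4, 0.01% Tween-20, then compound added for 30 min. AlphaScreen streptavidin donor/nickel chelate acceptor beads (10 ug/mL final), 30 min dark, luminescence read.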
GLS inhibitor: qHTS for Inhibitors of Glutaminase (GLS). Glutaminase kidney isoform, mitochondrial (Homo sapiens), O94925. GLS enzymatic activity, qHTS titration. Potency, µM (doses to about 45.5 µM), without a hit: at the highest dose activity change, negative = inhibition, actives largely listed as inhibitors. 0.21% of 410,000 active. AID 624170, 2012; further: on the % scale 0 is the no-effect control and ±100 the full control effect
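Human kidney-isoform GLS in 45 mM KH2PO4 pH 8.2, 0.02% Tween-20, with compound, started with 1mM L-Glutamine (added stock). Glutamate oxidase/HRP/Amplex red coupled fluorescence read at start and after 30 min at RT.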
* = called active by the depositor; u = inconclusive; x = no result shown; [ ] = remark or other dose. Sampled rows, rich in hits. Any-hit rate of the full collection: about 10%. The call rests on the fitted dose curve; in most records, active means well fitted curve in the direction sought with a large enough effect; inconclusive means small, poorly fitted or top-dose-only effect, or another doubt; inactive means no such curve, though single readings can be large; an effect the other way counts as inactive or inconclusive. Potency means the concentration at half of the fitted maximal effect.

SMILES	BAZ2B block	G9a block	JMJD2A Tudor	HP1b chromo inh	GLS inhibitor
CCCCc1ccc(Nc2nc(CCC)cc(=O)[nH]2)cc1	11%	2%[59 µM]	-18%	16%	10%
COc1ccc(CNC(=O)CN(C(=O)c2ccc(CN3CCOCC3)o2)C2CCCC2)cc1	-3%	3.5µM*	-10%	30%	3%
CCn1c(/C=C/Nc2ccccc2)[n+](CC)c2cc(Cl)c(Cl)cc21	9%	u	-18%	28%	4%
CCC(=O)Nc1ccc2nc3c(=O)[nH]c(=S)[nH]c3nc2c1	50µM*	32µM*	56µM*	u	u
O=C(Nc1ccc(N2CCOCC2)cc1)c1cccc(-n2cnnc2)c1	-22%	45µM*	-15%	-11%	0%
CCOC(=O)c1c(NC(=O)c2ccccc2)sc2c(O)c(CN(CC)CC)ccc12	-8%	50µM*	-22%	-5%	-3%
Cc1ccc(N=Nc2c(C)[nH]n(C(N)=S)c2=O)cc1	0%	11%	-31%	22%	1%
O=C(CNS(=O)(=O)c1ccc([N+](=O)[O-])cc1)N/N=C/c1ccc(O)cc1O	4%	17%	-21%	18%	13µM*
CCCCNC(=O)C(NC(=O)c1cccnc1)C(=O)c1ccccc1 (centres undefined)	x	x	x	x	8%
Cc1ccc(-c2cc(C(=O)Nc3cccc(S(=O)(=O)N(C)C)c3)c3ccccc3n2)o1	3%	8.9µM*	u	0%	0%
O=C1OC(c2ccc(F)cc2)=C/C1=C\c1ccc(O)cc1	-4%	35µM*	-16%	7%	2%
c1c[nH]c(CN2CCN(Cc3ncc[nH]3)CC2)n1	x	x	14µM*	23%	-14%
Cc1c(C(=O)NCc2ccc(C(C)C)cc2)sc(=O)n1Cc1ccc(S(=O)(=O)N(C)C)cc1	x	x	x	x	5%
CC(C)(C)OC(=O)C[C@H]1C/C=C\C[C@@H](CC(=O)NCCO)C(=O)NC[C@@H](c2ccccc2)OC1=O	x	x	-5%	32%	1%
Cc1nn(Cc2n[nH]c(=S)n2Cc2ccccc2)c(C)c1Cl	-22%	2.5µM*	u	16%	3%
O=[N+]([O-])c1cc(/C=N/N2CCN(c3ccccc3)CC2)ccc1Cl	u	-18%[59 µM]	-3%	38%	4%
CCc1nc(Nc2ccc(F)cc2)c2oc3ccccc3c2n1	0%	45µM*	1%	43%	0%
Cc1ccc(/C=N/n2c(C)n[nH]c2=S)o1	-5%	u	5µM*	15%	2%
CCc1ccc(-n2c(=O)c3ccccc3n3c(=S)[nH]nc23)cc1	-2%	1.4µM*	4.5µM*	4%	-23%
Cc1nccn1CCOc1ccc(Cl)cc1	45µM*	8.9µM*	4.5µM*	u	3%
O=C(CNC(=O)c1ccccc1)OCC(=O)c1cccc2ccccc12	x	x	-28%[57.1 µM]	15%[57 µM]	x
C=CCOc1ccccc1CN1CCC(Oc2ccc(C(=O)N3CCCCC3)cc2)CC1	1%	94%	-15%	26%	-4%
COCCn1nnnc1C(c1cc2cc(OC)c(OC)cc2[nH]c1=O)N1CCN(c2ccc(O)cc2)CC1 (centres undefined)	28µM*	x	56µM*	u	-19%
CCOCCn1c(N2CCCC2)nc2c1c(=O)[nH]c(=O)n2C	56µM*	u	-6%	18%	6%
CC1=C(C(=O)N2CCOCC2)CC(CC(=O)NC(c2ccccc2)c2ccccc2)C(=O)N1Cc1ccc(F)cc1 (centres undefined)	x	x	x	x	-3%
SMILES	BAZ2B block	G9a block	JMJD2A Tudor	HP1b chromo inh	GLS inhibitor
CC(=O)Nc1ccc(S(=O)(=O)Nc2ccc([N+](=O)[O-])cc2)cc1	x	-43%[2.33 µM]	x	x	-12%
COc1cccc(C(=O)Nc2cccc(C(=O)OCc3cc(=O)n4nc(C5CC5)sc4n3)c2)c1	-10%	-1%[59 µM]	-17%	26%	6%
CCN(CC)C(=O)C1CCCN(Cc2ccc3ccccc3c2)C1 (centres undefined)	u	u	22µM*	3%	3%
CCCCCOC(=O)C1=C(C)Nc2nnnn2C1c1ccccc1Cl (centres undefined)	-6%	9%[12.7 µM]	-35%	33%	10%
Fc1ccccc1N1CCN(c2c3c(nc4nncn24)CCC3)CC1	-15%	7%[59 µM]	-8%	31%	14%
CCNC(=S)Nc1cc(Cl)ccc1Oc1ccccc1	11%	22%[59 µM]	20%	40%	-6%
Cc1ccccc1OCCCCCNCCO	15%	-9%[59 µM]	-14%	66%	0%
S=c1[nH]c2ccc(Cl)cc2[nH]1	7%	1.6µM*	45µM*	u	-2%
COc1cccc(NC(=O)CSc2nnc3[nH]c(=O)cc(-c4ccccc4)n23)c1	5%	u	-4%	59%	-6%
COc1ccc(CNC(=O)c2cc(=O)c3cc(C)cc(C)c3o2)cc1	-12%	-2%	-2%	28%	18%
Cc1cc(C(=O)COC(=O)C(C)NC(N)=O)c(C)n1Cc1ccco1 (centres undefined)	u	-34%	u	-2%	-20%
CCOc1ccc(C(CC(=O)O)NC(=O)COc2ccccc2)cc1OC (centres undefined)	x	-36%	-5%	10%	-14%
Cc1ccc(-c2noc(-c3ccc(NCc4ccco4)c([N+](=O)[O-])c3)n2)cc1	-21%	-13%[59 µM]	-14%	49%	1%
CCc1cnc2c(c1SCCC(C)C)c(=O)n(C)c(=O)n2C	75%	26%[59 µM]	43%	59%	2%
CCn1c(-c2cccc(Br)c2)n[nH]c1=S	16%	u	7.9µM*	0%	-6%
COc1ccc(Cl)cc1S(=O)(=O)NC(C)C(=O)NCc1ccc2c(c1)OCO2 (centres undefined)	3%	13%	50µM*	8%	-18%
CC(=O)c1cc(C(=O)Nc2ccccc2C(=O)O)oc1C	-25%	50µM*	56µM*	14%	6%
Cc1cc(O)c(C=O)c2c1C(=O)Oc1c(CO)c(O)c3c(c1O2)C(O)OC3=O (centres undefined)	20µM*	u	3.2µM*	u	-22%
Cc1ccc(OCC(=O)NCC2(N3CCOCC3)CCCCC2)cc1C	u	-30%[59 µM]	-24%	44%	1%
Cc1c(OCC(=O)NCCCn2ccnc2)ccc2c3c(c(=O)oc12)CCC3	-24%	-14%	-9%	36%	-21%
Cc1cc(=O)oc2cc(OCC(=O)Nc3c(C)n(C)n(-c4ccccc4)c3=O)c(Cl)cc12	79µM*	-7%	-3%	25%	-1%
Cc1sc(N/N=C/c2cccnc2)nc1-c1ccccc1	u	x	50µM*	-7%	17%

From PubChem
